Source: PubChem BioAssay AID1159580 (chemical genetic matrix, 2015)
“And” between values parts separate entries of the source, which are not always exact repeats. Equal values may be shown once. Among all 5,500 compounds or so, about 2,000 (36%) were called active. Roughly 18% stayed inconclusive and do not appear here. Rule as the data show it: active = normalized growth mostly below about 0.91 (no sharp cut-off); inconclusive = no clear call, values can overlap the other calls; inactive = mostly above about 0.92. Some of the results follow.

Test: chemical genetic growth profiling, strain panel (AID 1159580);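 also: tested at 20 µM; growth read once vehicle control cultures reached saturation at 30 °C; 1 = growth at the plate median or of vehicle wells; lower values mean less growth of the strain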
Details: S. cerevisiae deletion strains, growth OD

Measured: normalized growth

O=c1[nH]c(=O)n(C2C[C@H](O)[C@@H](CO)O2)cc1C(F)(F)F (stereo partly specified)
inactive: locus YAL013W, strain DEP1, stronger effect = lower value 0.992 | locus YAL021C, strain ccr4, stronger effect = lower value 0.999 | locus YAL026C, strain drs2, stronger effect = lower value 0.973 | locus YAL030W, strain snc1, stronger effect = lower value 0.979 | locus YBL061C, strain skt5, stronger effect = lower value 0.974 | locus YBR009C, strain hhf1, stronger effect = lower value 0.981 | locus YBR021W, strain FUR4, stronger effect = lower value 0.968 | locus YBR023C, strain chs3, stronger effect = lower value 0.983 | locus YBR171W, strain sec66, stronger effect = lower value 0.965 | locus YBR229C, strain ROT2, stronger effect = lower value 0.986 | locus YBR231C, strain swc5, stronger effect = lower value 0.976 | locus YBR279W, strain paf1, stronger effect = lower value 0.98 | locus YCL011C, strain gbp2, stronger effect = lower value 0.954 | locus YCL016C, strain dcc1, stronger effect = lower value 0.972 | locus YCL029C, strain bik1, stronger effect = lower value 0.971 | locus YCL069W, strain vba3, stronger effect = lower value 0.994 | locus YCR088W, strain abp1, stronger effect = lower value 0.973 | locus YDL005C, strain med2, stronger effect = lower value 0.964 | locus YDL035C, strain GPR1, stronger effect = lower value 0.986 | locus YDL040C, strain nat1, stronger effect = lower value 0.976 | locus YDL074C, strain BRE1, stronger effect = lower value 0.97 | locus YDL101C, strain DUN1, stronger effect = lower value 0.987 | locus YDL134C, strain PPH21, stronger effect = lower value 1 | locus YDL185W, strain tfp1, stronger effect = lower value 0.962 | locus YDL192W, strain arf1, stronger effect = lower value 0.981 | locus YDR001C, strain nth1, stronger effect = lower value 0.947 | locus YDR069C, strain doa4, stronger effect = lower value 0.95 | locus YDR101C, strain arx1, stronger effect = lower value 0.981 | locus YDR137W, strain rgp1, stronger effect = lower value 0.901 | locus YDR150W, strain NUM1, stronger effect = lower value 0.996 | locus YDR159W, strain sac3, stronger effect = lower value 0.947 | locus YDR162C, strain NBP2, stronger effect = lower value 0.984 | locus YDR195W, strain ref2 0.922 | locus YDR297W, strain sur2, stronger effect = lower value 0.969 | locus YDR318W, strain mcm21, stronger effect = lower value 0.987 | locus YDR334W, strain swr1, stronger effect = lower value 0.964 | locus YDR335W, strain msn5, stronger effect = lower value 0.96 | locus YDR388W, stronger effect = lower value 0.975 | locus YDR392W, strain spt3, stronger effect = lower value 1 | locus YDR502C, strain sam2, stronger effect = lower value 0.979 | locus YEL003W, strain gim4, stronger effect = lower value 0.979 | locus YEL037C, strain rad23, stronger effect = lower value 0.984 | locus YEL061C, strain CIN8 (second series), stronger effect = lower value 0.952 | locus YEL061C, strain CIN8, stronger effect = lower value 0.995 | locus YER015W, strain faa2, stronger effect = lower value 0.972 | locus YER016W, strain bim1, stronger effect = lower value 0.978 | locus YER110C, stronger effect = lower value 0.966 | locus YER111C, strain swi4, stronger effect = lower value 0.976 | locus YER155C, strain BEM2 (second series), stronger effect = lower value 0.957 | locus YER155C, strain BEM2, stronger effect = lower value 0.984 | locus YER167W, strain BCK2, stronger effect = lower value 0.945 | locus YFR010W, strain ubp6, stronger effect = lower value 0.953 | locus YGL078C, strain dbp3, stronger effect = lower value 0.966 | locus YGL086W, strain mad1, stronger effect = lower value 0.979 | locus YGL167C, strain pmr1, stronger effect = lower value 0.968 | locus YGL173C, strain kem1, stronger effect = lower value 0.98 | locus YGL227W, strain vid30, stronger effect = lower value 0.946 | locus YGL240W, strain doc1, stronger effect = lower value 1 | locus YGL248W, strain PDE1, stronger effect = lower value 0.978 | locus YGL253W, strain hxk2, stronger effect = lower value 0.972 | locus YGR078C, strain PAC10, stronger effect = lower value 0.997 | locus YGR135W, strain pre9, stronger effect = lower value 0.969 | locus YGR229C, strain SMI1, stronger effect = lower value 0.963 | locus YGR252W, strain gcn5, stronger effect = lower value 0.971 | locus YHR013C, strain ard1, stronger effect = lower value 0.923 | locus YHR027C, strain rpn1, stronger effect = lower value 0.958 | locus YHR030C, strain SLT2, stronger effect = lower value 0.985 and 1.02 | locus YHR079C, strain IRE1 (second series), stronger effect = lower value 0.974 | locus YHR079C, strain IRE1, stronger effect = lower value 1.03 | locus YHR094C, strain hxt1, stronger effect = lower value 0.983 | locus YHR129C, strain ARP1, stronger effect = lower value 0.987 | locus YHR142W, strain chs7, stronger effect = lower value 0.922 | locus YHR200W, strain rpn10, stronger effect = lower value 0.985 | locus YIL066C, strain RNR3, stronger effect = lower value 0.986 | locus YIL073C, strain SPO22, stronger effect = lower value 0.967 | locus YIL125W, strain kgd1, stronger effect = lower value 0.968 | locus YIR030C, strain dcg1, stronger effect = lower value 0.969 | locus YJL092W, strain hpr5, stronger effect = lower value 0.962 | locus YJL095W, strain BCK1 (second series), stronger effect = lower value 0.962 | locus YJL095W, strain BCK1, stronger effect = lower value 0.969 and 1.01 | locus YJL115W, strain asf1, stronger effect = lower value 0.928 | locus YJL129C, strain trk1, stronger effect = lower value 0.916 | locus YJL134W, strain LCB3, stronger effect = lower value 0.987 | locus YJL154C, strain vps35, stronger effect = lower value 0.975 | locus YJL164C, strain tpk1, stronger effect = lower value 0.968 | locus YJL166W, strain qcr8, stronger effect = lower value 0.953 | locus YJL168C, strain set2, stronger effect = lower value 0.987 | locus YJL187C, strain SWE1 (second series), stronger effect = lower value 0.982 | locus YJR043C, strain POL32, stronger effect = lower value 0.973 | locus YJR066W, strain TOR1, stronger effect = lower value 0.963 | locus YJR075W, strain HOC1, stronger effect = lower value 0.991
